HttQ103 aggreg – inhibitors of mutant huntingtin aggregate formation in PC12 cells; Potency, µM (series often up to 46.1 µM), inactives show at the highest dose activity change, negative = inhibition, actives largely listed as inhibitors; AID 1688; PC12 HttQ103-GFP aggregates, Acumen cytometry, 40 h; 220,000 compounds, 1.1% hits; active = well fitted curve in the direction sought with a large enough effect; inconclusive = small, poorly fitted or top-dose-only effect, or another doubt; inactive = no such curve, though single readings can be large; an effect the other way counts as inactive or inconclusive; also: % is scaled to controls: 0 for no effect and ±100 for the full control effect; nearly all actives have a fitted effect of over 60% in size
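Steps: seed 1500 PC12 HTTQ103-GFP cells/well; add tebufenozide, 100 nM final; add compound titration; add ATPLite reagent; quantify GFP aggregates by laser scanning cytometry.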
ALDH1A1 block – ALDH1A1 (human) enzyme inhibition; Purified ALDH1A1, NADH fluorescence, propionaldehyde substrate; Potency, µM (top dose mostly 75.3 µM), without a hit: top-dose activity, negative = inhibition, hits mostly inhibitors; 220,000 compounds, 7.3% hits; P00352;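 also: plate controls were no enzyme wells and a reference inhibitor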
Target sequence (P00352 whole entry, looked up): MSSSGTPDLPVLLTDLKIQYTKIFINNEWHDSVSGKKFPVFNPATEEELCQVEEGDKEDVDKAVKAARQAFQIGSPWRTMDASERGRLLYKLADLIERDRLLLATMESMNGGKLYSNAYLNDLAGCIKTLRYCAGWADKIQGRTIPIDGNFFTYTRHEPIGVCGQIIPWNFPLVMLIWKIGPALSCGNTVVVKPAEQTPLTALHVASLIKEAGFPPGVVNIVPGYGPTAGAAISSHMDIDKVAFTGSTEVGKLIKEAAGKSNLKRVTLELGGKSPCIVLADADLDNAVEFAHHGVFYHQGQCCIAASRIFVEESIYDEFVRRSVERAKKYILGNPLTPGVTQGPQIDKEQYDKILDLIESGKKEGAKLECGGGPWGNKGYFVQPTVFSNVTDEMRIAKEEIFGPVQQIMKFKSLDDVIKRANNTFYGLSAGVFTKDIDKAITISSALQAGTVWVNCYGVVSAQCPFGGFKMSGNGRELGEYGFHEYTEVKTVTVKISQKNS
HPGD inh – inhibitors of human 15-hydroxyprostaglandin dehydrogenase (HPGD); P15428; 150,000 compounds, 4.3% hits; purified HPGD, NADH fluorescence kinetic, PGE2 substrate; Potency, µM, inactives show at the top dose activity change, negative = inhibition, actives largely listed as inhibitors; also: % is scaled to controls: 0 for no effect and ±100 for the full control effect
Target sequence (P15428 whole entry, looked up): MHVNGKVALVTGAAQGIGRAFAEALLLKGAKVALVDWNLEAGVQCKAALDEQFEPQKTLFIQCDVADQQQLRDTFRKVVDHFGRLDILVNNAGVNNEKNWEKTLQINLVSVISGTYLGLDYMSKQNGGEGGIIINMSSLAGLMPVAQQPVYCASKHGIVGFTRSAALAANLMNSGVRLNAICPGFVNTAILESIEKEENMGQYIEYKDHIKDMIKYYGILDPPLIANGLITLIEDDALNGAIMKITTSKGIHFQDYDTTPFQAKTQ
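NADH formation kinetics: reaction with 30 uM PGE2 and 1 mM NAD+ (final), 20 nM enzyme, Tris-HCl pH 8 with Tween 20, after 15 min compound preincubation at room temperature. Fluorescence change, last versus first of five reads.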
HTT cytoprotect – cytoprotection in Huntington HTT-Q103 PC12 cell model. PC12 HTT-Q103 induced, cytoprotection, ATP luminescence, 40 h. Potency, µM (series often up to 56.4 µM), for inactives: cytoprotection (ATP increase), actives largely listed as activators. 230,000 compounds, 0.14% hits. AID 1471; active = well fitted curve in the direction sought with a large enough effect; inconclusive = small, poorly fitted or top-dose-only effect, or another doubt; inactive = no such curve, though single readings can be large; an effect the other way counts as inactive or inconclusive; also: % of control where 0% means no effect; nearly all actives have a fitted effect of over 45% in size
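Stable PC12 Q103-GFP cells in serum-supplemented, phenol red-free DMEM; induction by tebufenozide at 100 nM final; compound dose series; cell viability quantified luminescently from ATP.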
Lamin A splicing – changes lamin A minigene splicing in HeLa cells | HeLa LMNA splicing GFP/RFP minigene ratio, 48 h | Potency, µM (series often up to 46.1 µM), for the others: top-dose ratio change, negative = inhibition, hits mostly inhibitors | 200,000 compounds, 0.01% hits | AID 1487; active = well fitted inhibition curve with a large enough effect in the signal ratio, with a control signal flat, not every such curve was filed as active; inconclusive = small, poorly fitted or top-dose-only effect, or effect the other way, or a change in a side signal; the % refers to the signal ratio; also: % is scaled to controls: 0 for no effect and ±100 for the full control effect
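S3 HeLa stable clones carrying a lamin A-EGFP splicing minigene plus DsRed2 were seeded at 600 cells/well in Opti-MEM with 2% FBS, pin-dosed and incubated 48 h at 37°C. Acumen cytometry (488 nm) gave the GFP/RFP total-intensity ratio.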
The depositor's hits bear a star; ? = inconclusive; · = not tested or not shown; [ ] = another dose, or the depositor's remark. Sampled rows, rich in hits. Any-hit rate of the full collection: about 8.8%. Unless noted, calls follow the shape of the dose curve; as a rule, active = well fitted inhibition curve with a large enough effect (not every such curve was filed as active); inconclusive = small, poorly fitted or top-dose-only effect, or another doubt; inactive = no such curve, though single readings can be large or run the other way. Potency is read from the fitted curve at half-maximal effect.

SMILES | HttQ103 aggreg | ALDH1A1 block | HPGD inh | HTT cytoprotect | Lamin A splicing
Cc1ccc(-n2c(-c3ccccc3)c[nH]c2=S)cc1 | -24% | 2% | · | -12% | ·
Cc1cc(C)c(C#N)c(SCc2ccccc2[N+](=O)[O-])n1 | -6% | 18µM* | -19% | 3%[10 µM] | -8%
CCONc1ncnc2nonc12 | 0% | 12% | -20% | · | 0%
CCOC(=O)c1c(CC(C)C)csc1NC(=O)CCl | 11% | 8.9µM* | -8% | ? | 2%
S=C(Nc1ccc2c(c1)OCCO2)Nc1ccc2c(c1)OCO2 | -9% | 22µM* | · | · | ·
CCCCc1ccc(NC(=O)C2CCCO2)cc1 (stereo unspecified) | 10% | 1% | 16µM* | -8%[10 µM] | -7%
CN(C)S(=O)(=O)c1cccc(NC(=S)N/N=C/C(c2ccccc2)c2ccccc2)c1 | 20% | 10µM* | 18µM* | 2%[10 µM] | -10%
CN(C)S(=O)(=O)c1ccc2c(c1)nc(CCC(=O)Nc1ccc(N3CCOCC3)cc1)n2C | 9% | -1% | · | -10%[10 µM] | ·
O=C(CSc1ccc2nnc(-c3ccc(Cl)cc3)n2n1)N1CCN(c2ccccc2)CC1 | · | · | · | -9% | ·
CCc1cc(=O)oc2cc(C)c(CN3CCCC3)c(O)c12 | 13% | ? | · | 3% | 6%
CCCN(C(=O)Cn1ncc2c(=O)oc3ccccc3c21)c1cccc(C)c1 | 21% | 11µM* | 3% | -14% | -2%
O=C(NCCCN1CCOCC1)c1ccc(Cl)cc1 | 30% | · | · | 32% | ·
O=C(NCc1ccccc1)C(c1ccc(F)cc1)N(Cc1ccc2c(c1)OCO2)C(=O)Cn1nnc(-c2cccs2)n1 (stereo unspecified) | -16% | 25µM* | -4% | -6%[1.9 µM] | -3%
CC1(C)Cc2c(C#N)c(N)sc(=S)c2CO1 | -12% | 11µM* | -11% | -5% | 4%
CC(C)(C)[C@]1(O)CCN2CC3c4ccccc4CCc4cccc(c43)[C@@H]2C1 (stereo partly specified) | -18% | -16% | -9% | -66% | ?
CCc1cc2ccc(OC)cc2nc1SCC(=O)NNC(=O)c1ccco1 | 8%[9.22 µM] | 6.3µM* | · | -2%[10 µM] | -15%[46 µM]
COc1ccc(NS(=O)(=O)c2ccc3c(c2)Cc2ccccc2-3)cn1 | 11µM* | -16% | -20% | 9% | ?
COc1ccc(S(=O)(=O)Nc2ccc(N3CCOCC3)cc2)cc1[N+](=O)[O-] | -22% | 13µM* | · | -13% | ·
Cc1ccc(S(=O)(=O)Oc2ccc(/C=C(/NC(=O)c3ccccc3)C(=O)NCCCC(=O)O)cc2)cc1 | 0%[9.22 µM] | 2.8µM* | · | 1%[10 µM] | ·
CCOc1ccc2nc(N(Cc3cccnc3)C(=O)c3ccc4c(c3)OCCO4)sc2c1 | · | · | · | · | -7%[46 µM]
COc1ccc(C(=O)NCc2ccc3[nH]c(C)cc3c2)cc1OC | -5% | 20µM* | · | · | ·
Cc1noc(C)c1C(=O)N1CCC2(CCCN(c3ncccn3)C2)CC1 | · | -3% | -17% | -9% | ·
CCOc1ccccc1NC(=O)Cn1c(=O)n(-c2ccc(C)c(C)c2)c(=O)c2c(C)c(C(=O)N(C)C)sc21 | · | · | · | · | 25%[46 µM]
O=C(c1ccc(NS(=O)(=O)c2cccs2)cc1)N1CCCCC1 | 0% | ? | 11µM* | -16%[10 µM] | ?
C[C@@]12CCC[C@H]1C1CC[C@H]3C[C@H](O)CC[C@]3(C)C1CC2 (stereo partly specified) | · | 3% | · | -28% | ·
SMILES | HttQ103 aggreg | ALDH1A1 block | HPGD inh | HTT cytoprotect | Lamin A splicing
Cc1ccccc1-c1nnc(SCc2ccccc2F)o1 | 15% | -12% | 16µM* | -17% | ?
O=C(CSc1ccc(-c2ccccn2)nn1)NC1CCCCC1 | -2% | 5% | · | -34% | 7%[46 µM]
COc1ccc(NC(=O)c2ccc(Cc3ccc(C)cc3)o2)cc1 | -8% | 25µM* | ? | -1%[10 µM] | ?
COc1ccc(C2=CC(=O)OC3(CCCC3)O2)cc1 | ? | 13µM* | -5% | -5%[10 µM] | 3%
O=C(NCCC1=CCCCC1)C1CCN(C(=O)c2ccc(Cl)cc2)CC1 | -1% | ? | 1% | -6% | -5%[0.0737 µM]
COc1ccc(C)cc1C(=O)CCC(=O)Nc1ccccc1N1CCOCC1 | 13µM* | 28µM* | -12% | 17%[10 µM] | 8%
CCOCCCn1cc(C(=O)c2cc(Br)ccc2O)cc(C#N)c1=O | ? | ? | · | -120% | ?
COc1c(C=O)c(=O)[nH]c2c(OC)cccc12 | · | ? | -20% | ? | ·
c1ccc(-n2nnnc2OCCOc2nnnn2-c2ccccc2)cc1 | 3% | 2.5µM* | -6% | -3% | 11%
O=C(c1nsc(Cl)c1Cl)N1CCCCC1 | -4% | 0% | 2.5µM* | -7%[10 µM] | ?
Nc1c(C(=O)NCC2CCCO2)sc(=S)n1-c1ccccc1 (stereo unspecified) | -21% | 14µM* | 25µM* | -14% | -3%
COCCOC(=O)C1=C(C)NC(=O)NC1c1cccs1 (stereo unspecified) | -6% | 4% | -13% | -32% | 19%
CCOC(=O)C1=C(c2ccccc2)NC(=S)NC1c1cc([N+](=O)[O-])ccc1OC (stereo unspecified) | 12% | 4µM* | -7% | 11% | 1%
C=CCc1ccc(OCCOCCOc2ccc(C)cc2[N+](=O)[O-])c(OC)c1 | -18% | 25µM* | ? | -11% | 9%
C=C[C@@H](C1=CC(=O)C(OC)=C(OC)C1=O)c1ccccc1 | · | -10% | 20µM* | ? | ·
CC1CCCCN1S(=O)(=O)c1coc(C(N)=O)c1 (stereo unspecified) | -20% | -33% | -9% | -1% | -1%
O=c1c2c3c(sc2ncn1/N=C/c1ccc([N+](=O)[O-])o1)CCCC3 | 8% | 0.2µM* | -16% | -111% | 150%
CC1(C)NC(=O)N(CC(=O)OCC(=O)Nc2cccc(S(N)(=O)=O)c2)C1=O | 14% | -4% | · | 15%[10 µM] | -3%[46 µM]
O=C(NCc1cccc(F)c1)c1ccc2nc(CCc3ccccc3)oc2c1 | · | · | · | · | -1%[46 µM]
COC(=O)c1c(-c2cccc(C)c2)csc1N | -29% | 16% | -27% | -12% | -11%
CCN1CCN(c2csc3ccc(Br)cc3c2=O)CC1 | · | · | · | · | -3%[46 µM]
COc1ccc(CNCC(=O)Nc2cc(C)nn2-c2nc(C)cc(C)n2)cc1OC | 29%[9.22 µM] | · | · | -43%[10 µM] | ·
O=C(COc1ccc(Cl)cc1)N1CCN(C(=O)c2cccs2)CC1 | 1%[9.22 µM] | ? | · | ? | ?
O=C1/C(=C/N(C(=O)c2ccco2)c2ccc(Br)cc2)Sc2ccccc21 | 17% | ? | 32µM* | 3%[10 µM] | -1%
Cc1cccc(NS(=O)(=O)c2cc(C(=O)N3CCOCC3)ccc2Cl)c1 | 25% | -4% | · | · | ·
CCCCC/C=C\C\C=C/C=C/C=C/[C@@H](SC[C@H](NC(=O)CC[C@H](N)C(=O)O)C(=O)NCC(=O)O)[C@@H](O)CCCC(=O)O | · | ? | · | 12% | ·

Screening data as filed in PubChem.
